# For some assays here: Potency and affinity values are given separately.
# How the values were obtained:
# Design in all cases: scale not given: direction of the effect not stated beside the values
# [1] = biological target: Protein translocase subunit SecA (Escherichia coli (strain K12)) (UniProt P10408); assay: Assay to Identify E. coli SecA ATPase Inhibitors; assay type: functional; conditions: 30 µM
# [2] = biological target: T1, Ubiquitin-activating enzyme e1, putative (Leishmania donovani (strain BPK282A1)) (UniProt E9BSI1); assay: Leishmania donovani Ubiquitin Activating Enzyme (LdE1); assay type: functional; conditions: 30 µM
# T1 sequence (whole entry): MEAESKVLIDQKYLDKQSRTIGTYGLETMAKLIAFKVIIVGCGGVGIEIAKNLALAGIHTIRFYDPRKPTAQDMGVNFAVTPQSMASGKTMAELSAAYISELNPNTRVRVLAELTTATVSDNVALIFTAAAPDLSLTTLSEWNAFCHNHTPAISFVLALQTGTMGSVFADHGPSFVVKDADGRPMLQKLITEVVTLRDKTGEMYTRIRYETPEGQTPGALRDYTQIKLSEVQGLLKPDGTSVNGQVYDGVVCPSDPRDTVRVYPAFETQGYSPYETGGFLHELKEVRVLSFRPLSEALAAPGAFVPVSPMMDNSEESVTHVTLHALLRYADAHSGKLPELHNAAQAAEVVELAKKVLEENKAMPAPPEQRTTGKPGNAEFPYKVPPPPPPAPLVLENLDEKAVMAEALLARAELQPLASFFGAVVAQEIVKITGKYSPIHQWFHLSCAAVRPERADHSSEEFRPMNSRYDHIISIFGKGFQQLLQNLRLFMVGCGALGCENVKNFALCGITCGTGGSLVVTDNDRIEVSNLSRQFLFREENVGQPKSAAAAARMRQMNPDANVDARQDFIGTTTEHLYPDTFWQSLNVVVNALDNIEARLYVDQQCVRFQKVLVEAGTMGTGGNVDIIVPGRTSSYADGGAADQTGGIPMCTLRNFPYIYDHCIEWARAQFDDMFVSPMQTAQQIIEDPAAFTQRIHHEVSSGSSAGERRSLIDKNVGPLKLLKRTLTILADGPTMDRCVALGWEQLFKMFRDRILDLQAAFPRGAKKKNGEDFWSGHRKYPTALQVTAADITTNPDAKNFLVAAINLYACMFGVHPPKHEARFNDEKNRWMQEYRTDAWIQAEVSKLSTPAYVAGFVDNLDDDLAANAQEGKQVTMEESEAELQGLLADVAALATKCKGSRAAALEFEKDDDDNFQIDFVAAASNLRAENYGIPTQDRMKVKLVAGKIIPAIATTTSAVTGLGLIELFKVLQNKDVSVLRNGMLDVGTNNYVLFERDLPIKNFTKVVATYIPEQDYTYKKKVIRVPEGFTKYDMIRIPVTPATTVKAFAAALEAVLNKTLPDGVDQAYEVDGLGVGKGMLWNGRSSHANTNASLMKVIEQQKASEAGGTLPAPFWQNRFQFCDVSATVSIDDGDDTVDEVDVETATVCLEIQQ
# [3] = biological target: AMP-activated protein kinase, AMPK (Homo sapiens) (UniProt P54646+O43741+P54619+Q9UGJ0+Q9Y478+Q13131+Q9UGI9); assay: AMP-dependent Kinase enzyme assay. An in vitro enzyme assay that detects ADP turnover that is directly proportional to AMPK activity. This uses naive AMPK that is activated during the assay with MK-8722; assay type: functional; conditions: 30 µM
# [4] = biological target: Sialic acid-binding Ig-like lectin 9 (Homo sapiens) (UniProt Q9Y336); assay: Hs-Siglec9 ALPHAscreen SOP 20170721; conditions: 10 µM
# Chain of Sialic acid-binding Ig-like lectin 9 (Homo sapiens) (Q9Y336 whole entry): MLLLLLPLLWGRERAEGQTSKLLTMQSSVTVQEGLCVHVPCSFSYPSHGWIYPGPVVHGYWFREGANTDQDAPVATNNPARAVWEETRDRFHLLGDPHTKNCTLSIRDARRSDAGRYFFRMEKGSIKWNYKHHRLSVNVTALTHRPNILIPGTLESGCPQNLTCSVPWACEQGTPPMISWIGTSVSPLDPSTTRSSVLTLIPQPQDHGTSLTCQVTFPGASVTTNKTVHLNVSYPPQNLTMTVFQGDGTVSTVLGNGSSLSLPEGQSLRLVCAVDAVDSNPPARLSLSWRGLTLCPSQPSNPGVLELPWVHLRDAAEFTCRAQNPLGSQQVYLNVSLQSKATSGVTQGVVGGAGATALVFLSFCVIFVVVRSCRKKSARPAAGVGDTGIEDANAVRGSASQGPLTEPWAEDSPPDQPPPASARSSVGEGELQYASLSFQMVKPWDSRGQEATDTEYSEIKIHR
# Trypanosoma cruzi = assay: Trypanosoma cruzi phosphomannomutase and mannose-1-phosphate guanylyltransferase assay; assay type: functional; conditions: 10 µM
# [5] = biological target: T2, Arginase-2, mitochondrial (Homo sapiens) (UniProt P78540); assay: in vitro enzyme assay to detect the production of urea directly proportional to the activity of Arginase II; assay type: functional; conditions: 33.3 µM; note: in the data most compounds retested in dose-response had high values
# T2 sequence (whole entry): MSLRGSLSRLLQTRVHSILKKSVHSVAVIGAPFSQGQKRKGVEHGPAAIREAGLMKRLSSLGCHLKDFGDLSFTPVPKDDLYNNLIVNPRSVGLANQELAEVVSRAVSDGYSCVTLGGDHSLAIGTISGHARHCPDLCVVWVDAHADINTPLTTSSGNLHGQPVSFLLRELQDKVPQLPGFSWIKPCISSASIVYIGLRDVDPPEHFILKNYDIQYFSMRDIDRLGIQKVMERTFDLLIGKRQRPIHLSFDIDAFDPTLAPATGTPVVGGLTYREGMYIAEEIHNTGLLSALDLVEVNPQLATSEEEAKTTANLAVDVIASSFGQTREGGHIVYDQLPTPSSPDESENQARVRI
# [6] = biological target: T3, Proteasome subunit beta (Trypanosoma cruzi) (UniProt O96673); assay: Trypanosoma cruzi proteasome chymotrypsin-like activity (TcProtChymo) assay.; note: in the data most compounds retested in dose-response had high values; assay type: functional; conditions: 9.37 µM
# T3 sequence (whole entry): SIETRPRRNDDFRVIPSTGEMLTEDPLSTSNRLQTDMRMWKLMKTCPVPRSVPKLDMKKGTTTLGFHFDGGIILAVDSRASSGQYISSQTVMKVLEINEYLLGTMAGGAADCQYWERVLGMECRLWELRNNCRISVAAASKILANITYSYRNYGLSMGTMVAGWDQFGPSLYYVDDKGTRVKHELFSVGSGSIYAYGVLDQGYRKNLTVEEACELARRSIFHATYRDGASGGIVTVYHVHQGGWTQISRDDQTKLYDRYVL
# Homo sapiens = species: Homo sapiens; assay: To identify inhibition of the IFN signalling (Jak-Stat) pathway via expression of an eGFP reporter gene under the control of an IFN-stimulated response element (ISRE) containing MxA promoter.; assay type: functional; conditions: 30 µM
# [7] = biological target: T4, Tyrosyl-tRNA synthetase, putative (Trypanosoma cruzi (strain CL Brener)) (UniProt Q4DSP6); assay: Trypanosoma cruzi tyrosyl tRNA synthetase (TcYRS) _High Tyrosine SOP; assay type: functional; conditions: 30 µM; note: in the data most compounds retested in dose-response had high values
# T4 sequence (whole entry): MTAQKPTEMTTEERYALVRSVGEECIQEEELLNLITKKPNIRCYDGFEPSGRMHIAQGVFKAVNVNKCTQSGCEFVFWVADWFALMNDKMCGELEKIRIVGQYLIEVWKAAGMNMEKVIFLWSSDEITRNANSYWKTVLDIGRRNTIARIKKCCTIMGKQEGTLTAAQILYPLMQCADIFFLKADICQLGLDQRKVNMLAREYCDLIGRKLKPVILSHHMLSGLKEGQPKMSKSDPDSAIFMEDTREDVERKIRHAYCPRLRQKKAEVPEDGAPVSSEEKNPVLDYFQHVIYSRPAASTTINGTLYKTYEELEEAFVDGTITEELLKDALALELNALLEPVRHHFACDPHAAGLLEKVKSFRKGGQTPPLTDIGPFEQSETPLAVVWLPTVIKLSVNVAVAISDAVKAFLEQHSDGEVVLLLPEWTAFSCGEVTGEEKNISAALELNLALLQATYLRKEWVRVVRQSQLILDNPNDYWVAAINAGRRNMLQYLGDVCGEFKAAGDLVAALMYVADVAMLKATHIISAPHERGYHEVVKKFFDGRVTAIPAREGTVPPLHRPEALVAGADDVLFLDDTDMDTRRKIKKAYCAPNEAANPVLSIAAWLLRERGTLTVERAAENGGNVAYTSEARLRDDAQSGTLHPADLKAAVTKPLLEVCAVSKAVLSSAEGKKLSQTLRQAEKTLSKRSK
# [8] = biological target: T4, Tyrosyl-tRNA synthetase, putative (Trypanosoma cruzi (strain CL Brener)); assay: Trypanosoma cruzi tyrosyl tRNA synthetase (TcYRS) SOP; assay type: functional; conditions: 30 µM
# [9] = biological target: Chromo domain-containing protein 1 (Saccharomyces cerevisiae (strain ATCC 204508 / S288c) (Baker's yeast)) (UniProt P32657); assay: ScCHD-1 Enzyme Inhibition Assay; assay type: functional; conditions: 30 µM; note: in the data most compounds retested in dose-response had high values
# Chain of Chromo domain-containing protein 1 (Saccharomyces cerevisiae (strain ATCC 204508 / S288c) (Baker's yeast)) (P32657 whole entry, the tested form may be a part): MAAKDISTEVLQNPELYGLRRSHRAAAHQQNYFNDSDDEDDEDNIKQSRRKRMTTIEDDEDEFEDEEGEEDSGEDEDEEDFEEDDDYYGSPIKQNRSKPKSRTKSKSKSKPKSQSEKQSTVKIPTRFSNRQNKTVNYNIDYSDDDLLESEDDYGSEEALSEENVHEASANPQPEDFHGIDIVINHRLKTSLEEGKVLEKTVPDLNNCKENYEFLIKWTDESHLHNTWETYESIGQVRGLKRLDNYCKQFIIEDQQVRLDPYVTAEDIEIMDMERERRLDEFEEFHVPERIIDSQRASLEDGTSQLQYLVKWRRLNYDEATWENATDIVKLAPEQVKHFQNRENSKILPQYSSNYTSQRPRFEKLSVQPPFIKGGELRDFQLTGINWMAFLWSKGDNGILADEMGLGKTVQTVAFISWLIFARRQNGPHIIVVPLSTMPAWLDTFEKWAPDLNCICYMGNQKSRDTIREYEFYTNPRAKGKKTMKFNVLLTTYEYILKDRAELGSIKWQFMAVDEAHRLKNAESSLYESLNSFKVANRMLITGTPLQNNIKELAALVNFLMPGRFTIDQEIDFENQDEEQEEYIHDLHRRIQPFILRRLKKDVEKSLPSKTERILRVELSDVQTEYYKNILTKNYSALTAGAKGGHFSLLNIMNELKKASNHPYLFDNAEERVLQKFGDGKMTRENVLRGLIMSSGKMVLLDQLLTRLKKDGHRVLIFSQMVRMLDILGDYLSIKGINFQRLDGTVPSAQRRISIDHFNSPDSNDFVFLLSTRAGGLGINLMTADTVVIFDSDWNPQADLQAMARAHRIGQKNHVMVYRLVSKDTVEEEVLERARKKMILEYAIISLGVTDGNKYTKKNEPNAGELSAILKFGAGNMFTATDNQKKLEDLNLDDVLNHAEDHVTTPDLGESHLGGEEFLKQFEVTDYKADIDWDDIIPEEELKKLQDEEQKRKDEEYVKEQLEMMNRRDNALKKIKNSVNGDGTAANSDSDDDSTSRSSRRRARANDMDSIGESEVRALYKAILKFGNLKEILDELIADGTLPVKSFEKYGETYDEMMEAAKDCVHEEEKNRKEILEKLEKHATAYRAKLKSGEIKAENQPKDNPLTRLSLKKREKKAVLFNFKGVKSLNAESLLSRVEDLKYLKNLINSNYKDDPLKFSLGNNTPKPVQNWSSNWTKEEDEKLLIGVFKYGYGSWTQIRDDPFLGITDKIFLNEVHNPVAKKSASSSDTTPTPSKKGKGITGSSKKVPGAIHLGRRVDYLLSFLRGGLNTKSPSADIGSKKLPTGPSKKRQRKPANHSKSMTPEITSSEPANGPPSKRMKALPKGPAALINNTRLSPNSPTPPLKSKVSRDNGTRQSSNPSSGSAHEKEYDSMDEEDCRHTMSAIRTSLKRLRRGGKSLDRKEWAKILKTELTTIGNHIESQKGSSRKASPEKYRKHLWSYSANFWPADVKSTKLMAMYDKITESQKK
# Chain of Protein translocase subunit SecA (Escherichia coli (strain K12)) (P10408 whole entry): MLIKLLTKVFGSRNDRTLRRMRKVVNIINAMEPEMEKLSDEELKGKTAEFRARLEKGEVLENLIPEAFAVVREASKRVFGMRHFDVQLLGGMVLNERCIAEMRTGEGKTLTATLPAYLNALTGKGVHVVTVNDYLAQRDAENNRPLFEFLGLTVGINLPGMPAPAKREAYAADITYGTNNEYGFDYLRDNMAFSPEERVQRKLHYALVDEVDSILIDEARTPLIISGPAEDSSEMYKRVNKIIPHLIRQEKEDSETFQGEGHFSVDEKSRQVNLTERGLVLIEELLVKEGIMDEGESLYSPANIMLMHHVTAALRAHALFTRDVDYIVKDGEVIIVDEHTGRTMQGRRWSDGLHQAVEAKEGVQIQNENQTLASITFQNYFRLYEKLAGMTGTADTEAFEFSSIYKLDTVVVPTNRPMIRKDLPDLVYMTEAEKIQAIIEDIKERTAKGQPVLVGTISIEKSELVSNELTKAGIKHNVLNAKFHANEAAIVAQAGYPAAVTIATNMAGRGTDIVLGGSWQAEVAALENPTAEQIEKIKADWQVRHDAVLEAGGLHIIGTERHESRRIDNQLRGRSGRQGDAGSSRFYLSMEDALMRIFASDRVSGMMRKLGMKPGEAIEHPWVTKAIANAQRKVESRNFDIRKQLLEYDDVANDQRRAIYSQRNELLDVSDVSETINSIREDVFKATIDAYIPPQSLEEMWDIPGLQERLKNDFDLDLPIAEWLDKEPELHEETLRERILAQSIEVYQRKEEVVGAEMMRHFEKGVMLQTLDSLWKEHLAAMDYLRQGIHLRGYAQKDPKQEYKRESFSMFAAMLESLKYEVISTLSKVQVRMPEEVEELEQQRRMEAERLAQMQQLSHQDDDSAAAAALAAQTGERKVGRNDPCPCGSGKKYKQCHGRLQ
Compound,Percent Effect [1],Percent Effect [2],Percent Effect [3],Percent Effect [4],Percent Effect (Trypanosoma cruzi),Percent Effect [5],Percent Effect [6],Percent Effect (Homo sapiens),Percent Effect [7],Percent Effect [8],Percent Effect [9]
CCOC(C)c1nc(CN2CCNCC2)cs1 (stereo not given),-3%,-8.11%,-1.11%,0.0763%,-3.09%,-5.24%,6.21%,14.6%,-1.59%,-4.88%,-3.79%
Cc1nn(CC(=O)N2CCN(c3ccncc3)CC2)c(C)c1Cl,-3.26%,10.5%,1.94%,4.31%,1.66%,-18.9%,12.6%,16.3%,5.32%,15.6%,-7.63%
CC(CNC(=O)Nc1cn[nH]c1)N1CCc2ccccc2C1 (stereo not given),-4.87%,15.6%,-4.05%,-3.09%,-1.67%,0.632%,14.2%,12.5%,9.52%,21.2%,-18%
O=C(Nc1ccccc1F)N(CCO)Cc1ccsc1,-4.39%,0%,2.24%,1.32%,-3.76%,-1.92%,-2.51%,29.1%,-1.47%,-4.88%,10.7%
c1cnn(CC2CN(c3ncnc4ccsc34)CCO2)c1 (stereo not given),-5.02%,2.7%,14.2%,-3.02%,-4.69%,0.833%,19.5%,69.8%,4.95%,11%,0.323%
O=C1N(Cc2cccc(F)c2F)CCCC1(O)CN1CCCOCC1 (stereo not given),-6.11%,-5.33%,-3.73%,6.26%,1.46%,0%,5.06%,5.93%,4.92%,11.1%,-4.58%
CS(=O)(=O)NCCCNC(=O)c1cccc(-n2cccc2)c1,-5.41%,15.8%,0.491%,-5%,2.04%,1.18%,15.8%,1.58%,1.06%,13%,-6.62%
CCOc1ncccc1C(=O)N(C)Cc1ncc(C)c(OC)c1C,-0.0989%,13%,5.97%,-3.9%,-3.23%,6.95%,12.5%,27.5%,5.71%,18.8%,-14.4%
CN(Cc1cn2c(n1)CN(CC1CC1)CC2)Cc1ccco1,-3.08%,8%,16.6%,0.972%,-3.35%,0.233%,1.5%,8.85%,7.45%,8.97%,-4.14%
Cc1nc(C)n(CC2CCCN(c3ncnc4sccc34)C2)n1 (stereo not given),-2.59%,13.5%,-5.88%,-5.07%,-6.32%,0.401%,9.91%,65.9%,6.4%,16.1%,-6.06%

# From ChEMBL document CHEMBL3988442, “University of Dundee, Small-Polar-MMV Screening Library” (2021)
